From the supplement of paper PMC10849652
The full data set covers some 7,900 targets. This sample favours those with a hit. About 0.6% of all pairs of compound and target were hits. A number with no mark means an inactive call.

What was measured:
Test in all cases: log2 fold change, soluble protein after heating vs DMSO (PISA); higher = thermal stabilisation; K562 cells, 10 uM, 30 min; active = over 0.2 and 3.5 SD of the protein, either way, in both replicates (recomputed)
IRAK-1-4 Inhibitor I = compound: C1COCCN1CCN2C3=CC=CC=C3N=C2NC(=O)C4=CC(=CC=C4)[N+](=O)[O-] [IRAK-1-4 Inhibitor I]
How it was run: (§1)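 Aliquots of K562 cells (2×10^6 cells/mL) treated with 10 μM compound for 30 min were heated for 3 min over 48°C-58°C. After pooling and extraction in PBS with 0.5% NP-40 at 4°C, soluble protein from a 21,000xg, 90 min spin was quantified by TMTpro 16plex LC-MS/MS with channel sums equalised. Thermal stability is expressed against control samples, from duplicates, as a log2 fold change.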

ibrutinib = compound: C=CC(=O)N1CCC[C@@H](n2nc(-c3ccc(Oc4ccccc4)cc3)c3c(N)ncnc32)C1 [ibrutinib]
How it was run: as §1

[1] = compound: CC(=O)c1cnc2ccc(-c3cc(Cl)c(O)c(Cl)c3)nc2c1N[C@H]1CC[C@H](CN(C)C)CC1
How it was run: as §1

ralimetinib = compound: CC(C)(C)Cn1c(N)nc2ccc(-c3[nH]c(C(C)(C)C)nc3-c3ccc(F)cc3)nc21 [ralimetinib]
How it was run: as §1

[2] = compound: CC(C)C1=C2N=C(C=C(N2N=C1)NCC3=CC=CC=C3)NCCCCCCN
How it was run: as §1

[3] = compound: CC(C)C[C@@H](C=O)NC(=O)[C@H](CC(C)C)NC(=O)[C@H](CC(C)C)NC(=O)OCc1ccccc1
How it was run: as §1

pinometostat = compound: CC(C)N(C[C@H]1O[C@@H](n2cnc3c(N)ncnc32)[C@H](O)[C@@H]1O)[C@H]1C[C@@H](CCc2nc3cc(C(C)(C)C)ccc3[nH]2)C1 [pinometostat]
How it was run: as §1

[4] = compound: CC1=C(C(CC(=O)N1)C2=CC=C(C=C2)C(F)(F)F)C(=O)NC3=C(C=C4C(=C3)C=NN4)F
How it was run: as §1

[5] = compound: CC1=C(C2=C(C=C1)C(=O)C3=CC=CC=C3N2CCCN)C
How it was run: as §1

[6] = compound: CC1=C(C=C(C=C1)NC(=O)C2=CC(=CC=C2)C(C)(C)C#N)NC3=CC4=C(C=C3)N=CN(C4=O)C
How it was run: as §1

[7] = compound: CC1=C(C=C(C=C1)NC(=O)C2=CC(=CC=C2)N(C)C)NC(=O)C3=CC=C(C=C3)O
How it was run: as §1

[8] = compound: CC1=CC=C(C=C1)SC2=C3C=C(SC3=CN=C2)C(=O)N
How it was run: as §1

[9] = compound: CC1=NC(=CC=C1)C2=C(N=C(N2)C(C)(C)C)C3=CC4=NC=CN=C4C=C3
How it was run: as §1

vemurafenib = compound: CCCS(=O)(=O)Nc1ccc(F)c(C(=O)c2c[nH]c3ncc(-c4ccc(Cl)cc4)cc23)c1F [vemurafenib]
How it was run: as §1

[10] = compound: CCCS(=O)(=O)Nc1ccc(F)c(C(=O)c2c[nH]c3ncc(Cl)cc23)c1F
How it was run: as §1

[11] = compound: CCCc1cc(C)[nH]c(=O)c1CNC(=O)c1cc(-c2ccnc(N3CCN(C)CC3)c2)cc2c1cnn2C(C)C
How it was run: as §1

givinostat = compound: CCN(CC)Cc1ccc2cc(COC(=O)Nc3ccc(C(=O)NO)cc3)ccc2c1 [givinostat]
How it was run: as §1

barasertib = compound: CCN(CCCOc1ccc2c(Nc3cc(CC(=O)Nc4cccc(F)c4)[nH]n3)ncnc2c1)CCOP(=O)(O)O [barasertib]
How it was run: as §1

[12] = compound: CC(C)(O)CC(=O)NCCn1ccc2ncnc(Nc3ccc(Oc4cccc(C(F)(F)F)c4)c(Cl)c3)c21
How it was run: as §1

Nexturastat A = compound: CCCCN(Cc1ccc(C(=O)NO)cc1)C(=O)Nc1ccccc1 [Nexturastat A]
How it was run: as §1

Sequence of UniProt Q15528 (Q15528 whole entry, looked up): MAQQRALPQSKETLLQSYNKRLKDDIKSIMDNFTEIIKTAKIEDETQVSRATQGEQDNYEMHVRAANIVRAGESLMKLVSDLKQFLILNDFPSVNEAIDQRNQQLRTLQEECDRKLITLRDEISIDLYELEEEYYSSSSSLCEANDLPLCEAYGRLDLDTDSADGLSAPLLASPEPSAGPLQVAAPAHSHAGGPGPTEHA
Sequence of UniProt Q9NYL2 (Q9NYL2 whole entry, looked up): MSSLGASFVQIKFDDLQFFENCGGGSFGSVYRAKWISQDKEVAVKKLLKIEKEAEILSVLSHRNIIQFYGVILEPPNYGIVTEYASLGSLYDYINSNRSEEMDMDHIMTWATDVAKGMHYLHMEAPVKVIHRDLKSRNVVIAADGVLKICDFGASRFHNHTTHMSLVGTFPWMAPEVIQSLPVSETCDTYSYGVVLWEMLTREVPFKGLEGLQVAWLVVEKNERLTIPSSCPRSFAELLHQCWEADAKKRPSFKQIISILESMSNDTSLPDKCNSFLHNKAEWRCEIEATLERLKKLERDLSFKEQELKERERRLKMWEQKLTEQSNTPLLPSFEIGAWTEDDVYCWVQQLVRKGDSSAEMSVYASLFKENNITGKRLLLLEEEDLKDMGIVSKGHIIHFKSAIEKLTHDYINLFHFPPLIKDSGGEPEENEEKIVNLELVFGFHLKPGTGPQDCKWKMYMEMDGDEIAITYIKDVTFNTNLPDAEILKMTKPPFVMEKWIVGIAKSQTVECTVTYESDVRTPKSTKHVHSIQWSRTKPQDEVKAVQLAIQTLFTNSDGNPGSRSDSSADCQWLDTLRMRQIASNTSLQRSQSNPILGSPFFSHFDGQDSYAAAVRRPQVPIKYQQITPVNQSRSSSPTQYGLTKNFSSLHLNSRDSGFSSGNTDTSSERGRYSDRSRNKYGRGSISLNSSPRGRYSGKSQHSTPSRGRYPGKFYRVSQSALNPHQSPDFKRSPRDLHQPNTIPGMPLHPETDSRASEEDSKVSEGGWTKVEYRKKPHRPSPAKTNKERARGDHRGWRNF
Sequence of UniProt P08514 (P08514 whole entry, looked up): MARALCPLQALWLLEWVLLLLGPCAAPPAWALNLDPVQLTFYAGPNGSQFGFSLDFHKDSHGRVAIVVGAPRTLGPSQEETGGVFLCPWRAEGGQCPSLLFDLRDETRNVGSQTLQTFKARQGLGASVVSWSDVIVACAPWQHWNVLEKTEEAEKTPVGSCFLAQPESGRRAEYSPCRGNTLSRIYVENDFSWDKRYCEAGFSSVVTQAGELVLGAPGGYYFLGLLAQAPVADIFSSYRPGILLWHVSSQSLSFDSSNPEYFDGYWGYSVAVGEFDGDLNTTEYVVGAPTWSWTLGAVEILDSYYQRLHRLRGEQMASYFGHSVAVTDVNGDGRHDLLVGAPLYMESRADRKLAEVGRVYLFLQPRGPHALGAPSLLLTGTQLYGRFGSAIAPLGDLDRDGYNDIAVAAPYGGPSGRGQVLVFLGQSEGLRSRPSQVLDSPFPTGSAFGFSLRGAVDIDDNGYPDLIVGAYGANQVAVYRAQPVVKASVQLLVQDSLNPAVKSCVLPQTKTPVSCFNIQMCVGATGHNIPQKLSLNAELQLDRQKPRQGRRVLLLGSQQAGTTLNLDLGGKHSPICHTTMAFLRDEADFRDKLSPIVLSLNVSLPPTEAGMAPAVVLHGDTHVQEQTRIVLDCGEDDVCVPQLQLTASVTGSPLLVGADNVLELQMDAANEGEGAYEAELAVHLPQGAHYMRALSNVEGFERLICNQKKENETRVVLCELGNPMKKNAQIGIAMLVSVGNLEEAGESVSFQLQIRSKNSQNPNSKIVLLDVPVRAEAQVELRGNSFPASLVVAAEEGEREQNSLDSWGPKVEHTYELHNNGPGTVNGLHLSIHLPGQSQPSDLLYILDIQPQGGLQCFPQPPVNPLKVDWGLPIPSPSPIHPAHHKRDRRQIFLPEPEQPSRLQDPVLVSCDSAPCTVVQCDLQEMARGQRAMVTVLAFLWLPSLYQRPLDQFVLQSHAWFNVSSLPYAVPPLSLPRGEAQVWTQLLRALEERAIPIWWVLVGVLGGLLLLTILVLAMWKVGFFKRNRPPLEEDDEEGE
Sequence of UniProt Q8NHS3 (Q8NHS3 whole entry, looked up): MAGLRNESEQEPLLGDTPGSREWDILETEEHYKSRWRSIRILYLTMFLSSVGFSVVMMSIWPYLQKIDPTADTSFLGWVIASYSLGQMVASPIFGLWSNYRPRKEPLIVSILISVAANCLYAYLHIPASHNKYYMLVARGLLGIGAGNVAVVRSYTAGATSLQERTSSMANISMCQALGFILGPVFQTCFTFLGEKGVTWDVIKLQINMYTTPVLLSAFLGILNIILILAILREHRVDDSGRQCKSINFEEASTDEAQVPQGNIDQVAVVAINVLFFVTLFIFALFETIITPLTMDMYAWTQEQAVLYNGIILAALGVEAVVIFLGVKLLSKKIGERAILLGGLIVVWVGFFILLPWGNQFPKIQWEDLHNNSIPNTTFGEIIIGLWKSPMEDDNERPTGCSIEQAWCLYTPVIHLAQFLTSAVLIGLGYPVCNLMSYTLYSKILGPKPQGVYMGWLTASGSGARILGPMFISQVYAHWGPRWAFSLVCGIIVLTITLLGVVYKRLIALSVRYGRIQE
Sequence of UniProt Q12851 (Q12851 whole entry, looked up): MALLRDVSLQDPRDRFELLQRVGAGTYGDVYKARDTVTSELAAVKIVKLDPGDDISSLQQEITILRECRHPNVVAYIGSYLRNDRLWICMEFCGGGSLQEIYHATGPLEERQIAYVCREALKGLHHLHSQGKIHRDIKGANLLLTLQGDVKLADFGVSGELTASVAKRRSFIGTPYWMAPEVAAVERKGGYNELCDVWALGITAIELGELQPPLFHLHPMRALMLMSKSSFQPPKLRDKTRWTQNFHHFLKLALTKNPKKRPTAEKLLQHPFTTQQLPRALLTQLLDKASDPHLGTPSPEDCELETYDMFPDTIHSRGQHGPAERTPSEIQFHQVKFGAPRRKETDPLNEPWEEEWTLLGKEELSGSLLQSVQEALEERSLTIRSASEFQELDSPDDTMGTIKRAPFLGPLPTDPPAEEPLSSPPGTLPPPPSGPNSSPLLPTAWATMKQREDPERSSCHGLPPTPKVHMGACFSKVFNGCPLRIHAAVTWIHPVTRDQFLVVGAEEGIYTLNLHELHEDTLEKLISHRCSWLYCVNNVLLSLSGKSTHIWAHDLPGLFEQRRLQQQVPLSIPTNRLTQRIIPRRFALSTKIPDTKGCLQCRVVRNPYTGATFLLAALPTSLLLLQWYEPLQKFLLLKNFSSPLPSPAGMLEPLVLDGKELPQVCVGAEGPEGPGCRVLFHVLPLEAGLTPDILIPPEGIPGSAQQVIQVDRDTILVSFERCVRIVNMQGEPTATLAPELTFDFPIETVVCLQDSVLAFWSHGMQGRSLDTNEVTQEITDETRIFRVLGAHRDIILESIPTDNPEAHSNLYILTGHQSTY
Sequence of UniProt Q12906 (Q12906 whole entry, looked up): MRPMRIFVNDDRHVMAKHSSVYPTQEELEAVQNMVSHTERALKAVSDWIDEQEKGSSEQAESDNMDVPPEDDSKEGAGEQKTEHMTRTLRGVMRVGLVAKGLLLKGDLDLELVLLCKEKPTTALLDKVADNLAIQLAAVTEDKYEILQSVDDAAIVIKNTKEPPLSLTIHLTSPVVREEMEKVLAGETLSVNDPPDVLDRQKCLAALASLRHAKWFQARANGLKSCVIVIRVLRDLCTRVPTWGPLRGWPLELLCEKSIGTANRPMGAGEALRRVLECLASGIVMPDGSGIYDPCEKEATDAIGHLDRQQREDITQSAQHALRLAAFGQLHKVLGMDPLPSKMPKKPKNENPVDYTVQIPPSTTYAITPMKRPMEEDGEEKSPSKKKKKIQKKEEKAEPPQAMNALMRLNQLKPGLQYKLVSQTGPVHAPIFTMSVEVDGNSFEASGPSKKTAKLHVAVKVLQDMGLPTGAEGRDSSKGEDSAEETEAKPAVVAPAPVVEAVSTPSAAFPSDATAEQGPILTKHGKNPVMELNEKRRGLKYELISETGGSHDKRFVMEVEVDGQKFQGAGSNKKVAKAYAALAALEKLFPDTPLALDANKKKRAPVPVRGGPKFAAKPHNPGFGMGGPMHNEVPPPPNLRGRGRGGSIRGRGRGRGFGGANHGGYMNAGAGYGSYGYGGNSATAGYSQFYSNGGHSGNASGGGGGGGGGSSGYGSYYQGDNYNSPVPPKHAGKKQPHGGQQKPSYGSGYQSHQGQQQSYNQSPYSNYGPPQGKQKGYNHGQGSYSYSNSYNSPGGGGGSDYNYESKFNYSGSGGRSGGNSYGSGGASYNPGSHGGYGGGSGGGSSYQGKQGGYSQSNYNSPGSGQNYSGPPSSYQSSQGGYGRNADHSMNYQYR
Sequence of UniProt Q96G25 (Q96G25 whole entry, looked up): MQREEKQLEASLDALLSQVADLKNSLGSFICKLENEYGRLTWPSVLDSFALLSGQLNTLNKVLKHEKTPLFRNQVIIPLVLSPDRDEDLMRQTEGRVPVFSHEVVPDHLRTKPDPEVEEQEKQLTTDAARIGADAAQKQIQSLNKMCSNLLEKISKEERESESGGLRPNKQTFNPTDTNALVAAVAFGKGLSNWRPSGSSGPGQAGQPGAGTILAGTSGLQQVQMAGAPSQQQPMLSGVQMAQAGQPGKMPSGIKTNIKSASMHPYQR
Sequence of UniProt Q16539 (Q16539 whole entry, looked up): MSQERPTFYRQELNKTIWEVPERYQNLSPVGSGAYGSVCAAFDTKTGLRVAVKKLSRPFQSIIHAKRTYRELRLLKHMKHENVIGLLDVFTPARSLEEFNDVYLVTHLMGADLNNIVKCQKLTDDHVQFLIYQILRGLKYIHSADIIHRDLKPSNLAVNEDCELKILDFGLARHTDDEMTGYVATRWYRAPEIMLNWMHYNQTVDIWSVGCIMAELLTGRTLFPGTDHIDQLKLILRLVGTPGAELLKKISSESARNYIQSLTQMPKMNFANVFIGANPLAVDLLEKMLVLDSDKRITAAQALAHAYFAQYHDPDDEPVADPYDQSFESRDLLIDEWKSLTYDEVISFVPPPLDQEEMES

Target	log2 fold change (IRAK-1-4 Inhibitor I)	log2 fold change (ibrutinib)	log2 fold change [1]	log2 fold change (ralimetinib)	log2 fold change [2]	log2 fold change [3]	log2 fold change (pinometostat)	log2 fold change [4]	log2 fold change [5]	log2 fold change [6]	log2 fold change [7]	log2 fold change [8]	log2 fold change [9]	log2 fold change (vemurafenib)	log2 fold change [10]	log2 fold change [11]	log2 fold change (givinostat)	log2 fold change (barasertib)	log2 fold change [12]	log2 fold change (Nexturastat A)
MED25 isoform 3 (UniProt Q71SY5)	-0.087	0.039	-0.086	-0.099	0.016	-0.061	0.173	-0.03	0.053	-0.033	0.022	-0.012	-0.014	0.141	0.05	-0.083	0.105	0.019		
MFSD8 (UniProt Q8NHS3)	0.062	0.13	0.036	0.19	-0.446 (active)	0.08	0.101		0.124		-0.026	0.113	0.011	0.045	0.151	-0.046	0.034	-0.062	0.067	-0.004
MAPK14 (UniProt Q16539)	-0.048	0.016	0.793 (active)	1.52 (active)	-0.178	-0.135	-0.09	-0.234	0.062	1.62 (active)	0.615	0.111	0.022	0.059	0.339	0.002	0.03	-0.029		
LAMP2 isoform 2 (UniProt P13473)	0.127	-0.007	0.012		-0.713 (active)		-0.026	0.03	-0.078			-0.07	0.003	-0.082	-0.093	-0.071	-0.158	0	0.115	-0.015
MED8 isoform 2 (UniProt Q96G25)	-0.051	0.038	-0.216	-0.013	0.05	0.06	-0.043	0.016		-0.085	0.038	-0.03	0.089	0.36 (active)	-0.027	0.081	-0.038	-0.059	-0.081	0.045
MED22 (UniProt Q15528)	0.013	0.076	-0.058	0.064	-0.016	0.076	0.012	-0.007	0.096	-0.023	0.034		0.015	0.043		0.014	0.117	0.028	0.039	-0.033
MAGEA8 (UniProt P43361)	0.014	-0.086	0.128	-0.02	-0.146	0.068	0.024	0.077	-0.265		0.009	0.02	0.072	0.031	0.197		0.034	-0.123		
MGRN1 isoform 2 (UniProt O60291)	0.062	-0.003	0.116	-0.015	-0.225	0.114	0.041		-0.098		-0.059	0.021	-0.02		-0.307		0.012	0		
MAP4K2 (UniProt Q12851)	0.073	-0.071					0.113	0.003	0.021	-0.034		0.079	0.094		0.043			0.218		
MFSD11 (UniProt O43934)	0.015	0.006	-0.029				-0.009	0.031	0.095	-0.171		0.038	0.013	-0.012	0.039	-0.02		0.013	-0.008	-0.097
KIZ (UniProt Q2M2Z5)	-0.075		0.039	0.06		-0.107	0.099				0.057	0.003	-0.068		-0.181					
LENG8 (UniProt Q96PV6)	-0.122	0	-0.173	-0.13	-0.646 (active)	0.107	-0.071	0.031	0.15	0.112	-0.201		0.009	0.146		0.066	0.09	0.173	-0.389	-0.139
LMBR1 isoform 3 (UniProt Q8WVP7)	-0.013	-0.006	-0.054	-0.02	-0.453	-0.004	0.012		-0.244	-0.156	0.17	0.128	0.036	0.049	0.175	-0.086	0	-0.007	-0.037	0.134
ILF3 (UniProt Q12906)	-0.058	0.036					0.029	-0.126		0.106			-0.177			-0.232		-0.241	0.191	0.347
LDLRAP1 (UniProt Q5SW96)	0.013	-0.177		-0.032	-0.541 (active)	0.028	0.318				-0.028		-0.102				0.284	0.146		
ITGA2B (UniProt P08514)	-0.045		-0.045	0.054	0.462	0.026	-0.064	0.099	-0.121	-0.071	0.064	-0.058	-0.052	-0.105	0.134		0.09		-0.172	0.121
MAP2K5 (UniProt Q13163)	0.063		-1.19 (active)	0.066		-0.238	-0.051				-0.085		0.017							
MAP3K20 isoform 2 (UniProt Q9NYL2)	-0.164		-0.126		0.089		-0.021	0.01	-0.071	-0.375 (active)		-0.038	0.295		0.044	-0.017	0.003		0.078	0.16
MASTL (UniProt Q96GX5)	-0.001	-0.008	-0.061	0.001	-0.028	0.138	0.07	0.022		0.032	0.187		-0.056	-0.028		-0.032	-0.038	-0.013	-0.393 (active)	-0.149
LAPTM4B (UniProt Q86VI4)		0.019			0.141					0						-0.228	0.128	0.002		
KMT2C isoform 3 (UniProt Q8NEZ4)		0.007	-0.02	0.074	-0.06	0.191		0.002	0.049	-0.053	-0.07			-0.103		-0.033	0.011	-0.003	-0.044	-0.046
LMNA isoform 2 (UniProt P02545)									-0.128											
KIF21A (UniProt H0YI78)				0.366	-0.158	0.012					-0.001						0.447			
LOX (UniProt P28300)		0.074			-0.218			0.144								-0.269	0.087	-0.129		
